Source: ChEMBL document CHEMBL2218924, “A broad activity screen in support of a chemogenomic map for kinase signalling research and drug discovery” (Biochem J, 2013)

Tests used:
[1] = target: Protein kinase C delta type (Homo sapiens) (UniProt Q05655); settings: at 10 µM
[2] = target: T1, Protein kinase C epsilon type (Homo sapiens) (UniProt Q02156); settings: at 10 µM
T1 sequence (whole entry): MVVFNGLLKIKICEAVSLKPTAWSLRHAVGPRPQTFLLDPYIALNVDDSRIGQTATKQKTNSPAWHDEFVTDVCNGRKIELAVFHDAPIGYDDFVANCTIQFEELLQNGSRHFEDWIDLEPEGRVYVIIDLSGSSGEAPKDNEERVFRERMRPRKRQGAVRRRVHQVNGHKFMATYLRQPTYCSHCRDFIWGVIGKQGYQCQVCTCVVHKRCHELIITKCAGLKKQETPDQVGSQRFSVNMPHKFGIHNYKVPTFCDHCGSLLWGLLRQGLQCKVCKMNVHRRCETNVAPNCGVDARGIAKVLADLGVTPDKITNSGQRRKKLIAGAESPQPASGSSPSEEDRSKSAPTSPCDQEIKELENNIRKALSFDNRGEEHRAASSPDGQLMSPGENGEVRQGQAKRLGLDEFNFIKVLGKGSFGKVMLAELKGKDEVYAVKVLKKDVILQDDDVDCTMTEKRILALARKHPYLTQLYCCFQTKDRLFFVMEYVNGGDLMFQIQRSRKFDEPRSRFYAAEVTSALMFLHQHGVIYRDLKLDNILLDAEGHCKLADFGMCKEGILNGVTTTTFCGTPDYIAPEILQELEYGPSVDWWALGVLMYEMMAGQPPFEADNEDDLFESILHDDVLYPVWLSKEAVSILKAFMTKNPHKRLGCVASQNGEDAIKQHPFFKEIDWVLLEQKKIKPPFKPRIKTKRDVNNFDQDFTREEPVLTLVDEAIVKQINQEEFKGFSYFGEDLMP

[3] = target: T1, Protein kinase C epsilon type (Homo sapiens); settings: at 1 µM

Chain of Protein kinase C delta type (Homo sapiens) (Q05655 whole entry, looked up): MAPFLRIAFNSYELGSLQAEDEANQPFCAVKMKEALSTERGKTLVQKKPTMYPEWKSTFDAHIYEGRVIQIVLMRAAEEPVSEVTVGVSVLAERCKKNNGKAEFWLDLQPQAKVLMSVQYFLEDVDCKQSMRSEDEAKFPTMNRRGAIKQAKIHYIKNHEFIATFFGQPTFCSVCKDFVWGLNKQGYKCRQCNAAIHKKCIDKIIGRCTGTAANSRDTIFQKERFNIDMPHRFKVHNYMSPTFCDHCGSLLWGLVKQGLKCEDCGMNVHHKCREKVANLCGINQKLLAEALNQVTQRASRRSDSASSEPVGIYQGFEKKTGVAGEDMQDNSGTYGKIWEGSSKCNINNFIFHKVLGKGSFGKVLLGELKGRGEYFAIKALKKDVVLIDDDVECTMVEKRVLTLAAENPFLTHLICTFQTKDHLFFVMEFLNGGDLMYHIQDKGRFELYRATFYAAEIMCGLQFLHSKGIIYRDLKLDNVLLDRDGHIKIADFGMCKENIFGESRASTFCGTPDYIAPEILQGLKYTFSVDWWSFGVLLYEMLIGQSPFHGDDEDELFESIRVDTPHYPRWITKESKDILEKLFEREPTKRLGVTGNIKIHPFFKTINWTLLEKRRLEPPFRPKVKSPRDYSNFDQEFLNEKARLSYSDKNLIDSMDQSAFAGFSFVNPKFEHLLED

| SMILES | residual activity [1] [%] | residual activity [2] [%] | residual activity [3] [%] |
| --- | --- | --- | --- |
| COc1ccc2c(c1)/C(=C/c1cnc[nH]1)C(=O)N2 | 61 | 80 | – |
| COc1cc2ncnc(Nc3ccc(OCc4ccccc4)cc3)c2cc1OC | 106 | 119 | 104 |
| COc1cc(OC)c(/C=C2\C(=O)Nc3ccccc32)c(OC)c1 | – | 107 | 95 |
| CCc1nc(-c2ccc(OC)cc2)[nH]c1-c1ccncc1 | 105 | 109 | 104 |
| c1cc(-c2cnn3cc(-c4ccc(OCCN5CCCCC5)cc4)cnc23)ccn1 | – | 103 | – |
| CC(C)(C)c1cc(C=C(C#N)C#N)cc(Br)c1O | 97 | – | 108 |
| O=C1Nc2ccc3ncsc3c2/C1=C/c1c[nH]cn1 | 5 | 9 | 27 |
| CCn1cnc2c(Nc3cccc(Cl)c3)nc(N[C@@H]3CCCC[C@@H]3N)nc21 | 59 | 80 | 100 |
| COC(=O)[C@@]1(O)C[C@H]2O[C@]1(C)n1c3ccccc3c3c4c(c5c6ccccc6n2c5c31)C(=O)NC4 | 3 | 10 | 51 |
| COc1ccc2c(c[n+](C)c3c4cc5c(cc4ccc23)OCO5)c1OC | – | 78 | 88 |
| O=c1[nH]c2ccccc2n1C1CCN(Cc2ccc(-c3nc4cc5[nH]cnc5cc4nc3-c3ccccc3)cc2)CC1 | 111 | 100 | 87 |
| CC(C)[C@H](CO)Nc1nc(Nc2cccc(Cl)c2)c2ncn(C(C)C)c2n1 | – | 92 | – |
| C[S+]([O-])c1ccc(-c2nc(-c3ccc(F)cc3)c(-c3ccncc3)[nH]2)cc1 (centres undefined) | 105 | 105 | 125 |
| O=[N+]([O-])/C=C/c1ccc2c(c1)OCO2 | 95 | 81 | 81 |
